# Measurements reported in PubChem BioAssay AID1508601 (ICCB-Longwood Screening Facility, Harvard Medical School, 2020).
# Among all 5,700 compounds or so, about 85 (1%) were called active. No stated cut-off is given here; in the data, active means p53-positive nuclei above about 36% (passing the limit was not always enough); inactive means the rest. The sample as a whole holds a higher share of actives than the screen did.
# Tests used:
# [1] = nuclear p53 accumulation, HPV+ cells – imaging, p53-positive nuclei imaging, 24 h, 48 h (AID 1508601); details: 24/48 h
# [2] = molecular target: Cellular tumor antigen p53 (Homo sapiens) (UniProt P04637); test: as above; details: 24/48 h, stronger effect = higher value
# [3] = measured here: cell number at 24 h, concentration not given here
# [4] = measured here: cell number at 48 h, concentration not given here
# [5] = measured here: p53 positive nuclei at 24 h, concentration not given here
# [6] = measured here: cell number at 24 h, Library stock concentration: 10 mM
# [7] = measured here: cell number at 48 h, Library stock concentration: 10 mM
# [8] = Library stock concentration: 10 mM
# [9] = measured here: p53 positive nuclei at 24 h, Library stock concentration: 10 mM
# Chain of Cellular tumor antigen p53 (Homo sapiens) (P04637 whole entry, looked up): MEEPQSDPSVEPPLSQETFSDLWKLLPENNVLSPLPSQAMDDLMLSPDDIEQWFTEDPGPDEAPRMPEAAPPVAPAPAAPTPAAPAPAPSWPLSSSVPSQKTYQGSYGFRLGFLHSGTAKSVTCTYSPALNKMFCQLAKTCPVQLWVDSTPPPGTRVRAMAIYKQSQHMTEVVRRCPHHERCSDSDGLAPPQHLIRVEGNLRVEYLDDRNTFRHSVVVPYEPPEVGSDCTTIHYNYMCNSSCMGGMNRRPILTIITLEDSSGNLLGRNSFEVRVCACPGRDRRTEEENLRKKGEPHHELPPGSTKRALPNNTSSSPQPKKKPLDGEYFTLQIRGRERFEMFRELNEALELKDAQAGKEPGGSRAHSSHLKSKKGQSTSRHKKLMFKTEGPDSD
smiles,measurement,setting,value
O=C(Nc1ccc2nccnc2c1)c1csc(Cc2ccccc2)n1,"nuclei count, normalised",[1]; [3],101%
same,"nuclei count, normalised",[1]; [4],102%
same,"p53-positive nuclei, normalised",[2]; concentration not given here,0.478% (inactive)
same,"p53-positive nuclei, normalised",[2]; [5],0.426%
O=C(O)CCCCCCCCCCCNC(=O)NC12CC3CC(CC(C3)C1)C2,"nuclei count, normalised","[1]; measured here: cell number at 24 h, Library stock concentration: 46 uM",111%
same,"nuclei count, normalised","[1]; measured here: cell number at 24 h, Library stock concentration: 278 uM",105%
same,"nuclei count, normalised","[1]; measured here: cell number at 24 h, Library stock concentration: 1.67 mM",106%
same,"nuclei count, normalised",[1]; [6],101%
same,"nuclei count, normalised",[1]; [3],106%
same,"nuclei count, normalised","[1]; measured here: cell number at 48 h, Library stock concentration: 46 uM",111%
same,"nuclei count, normalised","[1]; measured here: cell number at 48 h, Library stock concentration: 278 uM",105%
same,"nuclei count, normalised","[1]; measured here: cell number at 48 h, Library stock concentration: 1.67 mM",103%
same,"nuclei count, normalised",[1]; [7],101%
same,"nuclei count, normalised",[1]; [4],113%
same,"p53-positive nuclei, normalised",[2]; Library stock concentration: 46 uM,-0.188% (inactive)
same,"p53-positive nuclei, normalised",[2]; Library stock concentration: 278 uM,0.036% (inactive)
same,"p53-positive nuclei, normalised",[2]; Library stock concentration: 1.67 mM,0.0433% (inactive)
same,"p53-positive nuclei, normalised",[2]; [8],0.0468% (inactive)
same,"p53-positive nuclei, normalised",[2]; concentration not given here,-0.166% (inactive)
same,"p53-positive nuclei, normalised","[2]; measured here: p53 positive nuclei at 24 h, Library stock concentration: 46 uM",-0.135%
same,"p53-positive nuclei, normalised","[2]; measured here: p53 positive nuclei at 24 h, Library stock concentration: 278 uM",-0.135%
same,"p53-positive nuclei, normalised","[2]; measured here: p53 positive nuclei at 24 h, Library stock concentration: 1.67 mM",0.0415%
same,"p53-positive nuclei, normalised",[2]; [9],-0.0737%
same,"p53-positive nuclei, normalised",[2]; [5],-0.144%
COC(=O)C=CC(=O)N(O)CCCCNCc1ccc(COC(=O)Nc2cccc3ccccc23)cc1,"nuclei count, normalised","[1]; measured here: cell number at 24 h, Library stock concentration: 80 uM",119%
same,"nuclei count, normalised","[1]; measured here: cell number at 24 h, Library stock concentration: 400 uM",118%
same,"nuclei count, normalised","[1]; measured here: cell number at 24 h, Library stock concentration: 2 mM",116%
same,"nuclei count, normalised",[1]; [6],97.3%
same,"nuclei count, normalised","[1]; measured here: cell number at 48 h, Library stock concentration: 80 uM",112%
same,"nuclei count, normalised","[1]; measured here: cell number at 48 h, Library stock concentration: 400 uM",113%
same,"nuclei count, normalised","[1]; measured here: cell number at 48 h, Library stock concentration: 2 mM",110%
same,"nuclei count, normalised",[1]; [7],92.8%
same,"p53-positive nuclei, normalised",[2]; Library stock concentration: 80 uM,-0.786% (inactive)
same,"p53-positive nuclei, normalised",[2]; Library stock concentration: 400 uM,-0.552% (inactive)
same,"p53-positive nuclei, normalised",[2]; Library stock concentration: 2 mM,-0.616% (inactive)
same,"p53-positive nuclei, normalised",[2]; [8],-0.57% (inactive)
same,"p53-positive nuclei, normalised","[2]; measured here: p53 positive nuclei at 24 h, Library stock concentration: 80 uM",-0.122%
same,"p53-positive nuclei, normalised","[2]; measured here: p53 positive nuclei at 24 h, Library stock concentration: 400 uM",-0.0743%
same,"p53-positive nuclei, normalised","[2]; measured here: p53 positive nuclei at 24 h, Library stock concentration: 2 mM",-0.0278%
same,"p53-positive nuclei, normalised",[2]; [9],-0.0473%
